# Assay results published in paper PMC5540273 (PLoS ONE, 2017).
# Where two headings read alike, the source gives them in different places.
# Tests used:
# [1] = test system: FYN; conditions: concentration: 1 μM,replicates: in singlicate; n = 1
# [2] = test system: GAK; conditions: concentration: 1 μM,replicates: in singlicate; n = 1
# [3] = test system: T1, GCN2(Kin.Dom.2,S808G); conditions: concentration: 1 μM,replicates: in singlicate; n = 1
# T1 construct: gene EIF2AK4
# [4] = test system: GRK1; conditions: concentration: 1 μM,replicates: in singlicate; n = 1
# [5] = test system: T2, GRK2; conditions: concentration: 1 μM,replicates: in singlicate; n = 1
# T2 construct: gene ADRBK1
# [6] = test system: T3, GRK3; conditions: concentration: 1 μM,replicates: in singlicate; n = 1
# T3 construct: gene ADRBK2
# [7] = test system: GRK4; conditions: concentration: 1 μM,replicates: in singlicate; n = 1
# [8] = test system: GRK7; conditions: concentration: 1 μM,replicates: in singlicate; n = 1
# [9] = test system: GSK3A; conditions: concentration: 1 μM,replicates: in singlicate; n = 1
# [10] = test system: GSK3B; conditions: n = 1
# [11] = concentration: 1 μM,replicates: in singlicate
# 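Also: KINOMEscan kinase panel screen.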
Compound,%Inh [1] [%],%Inh [2] [%],%Inh [3] [%],%Inh [4] [%],%Inh [5] [%],%Inh [6] [%],%Inh [7] [%],%Inh [8] [%],%Inh [9] [%],"%Inh [10, 11] [%]",%Inh ([10]; 1 µM) [%]
O=C(Nc1n[nH]c2cc(-c3ccco3)ccc12)C1CC1 [SB-737447],0,5,25,23,0,0,68,3,96.2,66,
CCn1c(-c2nonc2N)nc2cncc(Br)c21 [SB-738004],0,17,0,32,12,69,0,16,29,40,
C[C@@H]1CNc2c(sc3ccc4nc(-c5ccncc5)ccc4c23)C(=O)N1,0,13,0,34,18,0,2,29,0,3,
Cc1n[nH]c2cc(Nc3ccnc(Nc4cccc(CN5CCOCC5)c4)n3)ccc12 [GW682569],75,74,39,5,31,24,64,0,0,15,
COc1cccc(CNC(=O)NC2CCN(c3ccnc(Nc4cc(OC)c(OC)c(OC)c4)n3)C2)c1 (centres unmarked) [GSK1379765],12,0,0,0,0,19,74,0,0,7,
Cn1ccc2ncnc(Oc3ccc(NC(=O)Nc4cccc(C(F)(F)F)c4)c(F)c3)c21,10,12,26,15,0,0,24,0,2,7,
CN(c1ccccc1CNc1nc(Nc2ccc3c(c2)CC(=O)N3)ncc1C(F)(F)F)S(C)(=O)=O,0,45,0,12,0,0,7,47,64,0,
O=C(Nc1cccc(C(F)(F)F)c1)c1cccc(Oc2ccc3nccn3n2)c1,62,0,0,9,0,35,10,0,0,2,
c1ccc(Oc2ccc(Nc3ccnc4ccc(-c5ccccn5)cc34)cc2)cc1 [GW407034],62,17,1,0,0,46,16,0,7,9,
CN(c1ccc2c(c1)nc(NCc1ccc(F)cc1)n2C)c1ccnc(Nc2ccc(CS(C)(=O)=O)cc2)n1.Cl [GW813244],74,15,68,27,0,0,0,0,14,11,
Nc1nccc(-c2ccc3c(N)n[nH]c3c2)n1 [GSK1034945],32,15,0,100,0,40,52,0,0,19,
CSc1nccc(-c2c(-c3ccc(F)cc3)ncn2CCCN2CCOCC2)n1.Cl [SB-217146],0,6,0,45,0,11,10,0,0,18,
Cc1ccc(Nc2ccnc(Nc3ccc4c(c3)CS(=O)(=O)C4)n2)cc1O.Cl [GW579362],97.9,87,98.4,2,0,22,82,0,63,23,
FC(F)(F)c1cc(Br)cc(Nc2nccc(-c3cnn4ncccc34)n2)c1 [GW810578],0,20,12,7,14,8,0,10,90.4,89,
CC(=O)Nc1nc2cnc(Nc3cc(NC(=O)c4cccc(CC(C)(C)C#N)c4)ccc3C)nc2s1,0,9,0,0,15,0,0,44,0,2,
O=C1NCCc2[nH]c(-c3ccncc3)cc21,0,5,0,14,25,36,3,27,88,54,
CCN1CCN(CCCC(=O)Nc2n[nH]c3nc(-c4ccc(O)cc4)c(Br)cc23)CC1 [SB-731579],4,0,0,0,0,25,21,0,99.5,,98.5
